Measured values reported in paper PMC11062922 (Nature Chemical Biology, 2023).
Read-outs that look alike come from different tables or passages of the source.

Columns and labels:
TNIK = conditions: read-out: apparent Kd, n = 1
ULK3 = conditions: read-out: apparent Kd, n = 1
[1] = compound concentrations:100 nM and 1000 nM (sheet 'Lestaurtinib' of Supplementary Table 1),run:Lestaurtinib_02896_R2,Plate:MR030
[2] = compound concentrations:100 nM and 1000 nM (sheet 'Lestaurtinib' of Supplementary Table 1),run:Lestaurtinib_02896_R3,Plate:MR030
[3] = compound concentrations:100 nM and 1000 nM (sheet 'Lestaurtinib' of Supplementary Table 1),run:Lestaurtinib_03252_R1,Plate:MR032
[4] = compound concentrations:100 nM and 1000 nM (sheet 'Lestaurtinib' of Supplementary Table 1),run:Lestaurtinib_03260_R1,Plate:MR033

Lestaurtinib
potency estimated from few doses (TNIK; compound concentrations:100 nM and 1000 nM (sheet 'Lestaurtinib' of Supplementary Table 1),run:Lestaurtinib_02795_R2,Plate:MR022): 154 nM | potency estimated from few doses (TNIK; compound concentrations:100 nM and 1000 nM (sheet 'Lestaurtinib' of Supplementary Table 1),run:Lestaurtinib_02795_R3,Plate:MR022): 504 nM | potency estimated from few doses (TNIK; compound concentrations:100 nM and 1000 nM (sheet 'Lestaurtinib' of Supplementary Table 1),run:Lestaurtinib_02802_R1,Plate:MR029): 121 nM | potency estimated from few doses (TNIK; compound concentrations:100 nM and 1000 nM (sheet 'Lestaurtinib' of Supplementary Table 1),run:Lestaurtinib_02802_R2,Plate:MR029): 141 nM | potency estimated from few doses (TNIK; compound concentrations:100 nM and 1000 nM (sheet 'Lestaurtinib' of Supplementary Table 1),run:Lestaurtinib_02896_R1,Plate:MR030): 444 nM | potency estimated from few doses (TNIK; [1]): 356 nM | potency estimated from few doses (TNIK; [2]): 484 nM | potency estimated from few doses (TNIK; compound concentrations:100 nM and 1000 nM (sheet 'Lestaurtinib' of Supplementary Table 1),run:Lestaurtinib_03172_R2,Plate:MR031): 157 nM | potency estimated from few doses (TNIK; compound concentrations:100 nM and 1000 nM (sheet 'Lestaurtinib' of Supplementary Table 1),run:Lestaurtinib_03172_R3,Plate:MR031): 561 nM | potency estimated from few doses (TNIK; [3]): 143 nM | potency estimated from few doses (TNIK; [4]): 428 nM | potency estimated from few doses (TNIK; compound concentrations:100 nM and 1000 nM (sheet 'Lestaurtinib' of Supplementary Table 1),run:Lestaurtinib_03260_R2,Plate:MR033): 808 nM | potency estimated from few doses (TNIK; compound concentrations:100 nM and 1000 nM (sheet 'Lestaurtinib' of Supplementary Table 1),run:Lestaurtinib_03260_R3,Plate:MR033): 717 nM | potency estimated from few doses (ULK3; compound concentrations:100 nM and 1000 nM (sheet 'Lestaurtinib' of Supplementary Table 1),run:Lestaurtinib_02339_R1,Plate:MR001): 270 nM | potency estimated from few doses (ULK3; compound concentrations:100 nM and 1000 nM (sheet 'Lestaurtinib' of Supplementary Table 1),run:Lestaurtinib_02339_R3,Plate:MR001): 265 nM | potency estimated from few doses (ULK3; compound concentrations:100 nM and 1000 nM (sheet 'Lestaurtinib' of Supplementary Table 1),run:Lestaurtinib_02364_R1,Plate:MR002): 301 nM | potency estimated from few doses (ULK3; compound concentrations:100 nM and 1000 nM (sheet 'Lestaurtinib' of Supplementary Table 1),run:Lestaurtinib_02364_R2,Plate:MR002): 295 nM | potency estimated from few doses (ULK3; compound concentrations:100 nM and 1000 nM (sheet 'Lestaurtinib' of Supplementary Table 1),run:Lestaurtinib_02367_R1,Plate:MR003): 146 nM | potency estimated from few doses (ULK3; compound concentrations:100 nM and 1000 nM (sheet 'Lestaurtinib' of Supplementary Table 1),run:Lestaurtinib_02367_R2,Plate:MR003): 218 nM | potency estimated from few doses (ULK3; compound concentrations:100 nM and 1000 nM (sheet 'Lestaurtinib' of Supplementary Table 1),run:Lestaurtinib_02367_R3,Plate:MR003): 228 nM | potency estimated from few doses (ULK3; compound concentrations:100 nM and 1000 nM (sheet 'Lestaurtinib' of Supplementary Table 1),run:Lestaurtinib_02381_R1,Plate:MR004): 154 nM | potency estimated from few doses (ULK3; compound concentrations:100 nM and 1000 nM (sheet 'Lestaurtinib' of Supplementary Table 1),run:Lestaurtinib_02407_R1,Plate:MR005): 137 nM | potency estimated from few doses (ULK3; compound concentrations:100 nM and 1000 nM (sheet 'Lestaurtinib' of Supplementary Table 1),run:Lestaurtinib_02422_R1,Plate:MR006): 113 nM | potency estimated from few doses (ULK3; compound concentrations:100 nM and 1000 nM (sheet 'Lestaurtinib' of Supplementary Table 1),run:Lestaurtinib_02422_R2,Plate:MR006): 60.5 nM | potency estimated from few doses (ULK3; compound concentrations:100 nM and 1000 nM (sheet 'Lestaurtinib' of Supplementary Table 1),run:Lestaurtinib_02422_R3,Plate:MR006): 134 nM | potency estimated from few doses (ULK3; compound concentrations:100 nM and 1000 nM (sheet 'Lestaurtinib' of Supplementary Table 1),run:Lestaurtinib_02437_R1,Plate:MR007): 239 nM | potency estimated from few doses (ULK3; compound concentrations:100 nM and 1000 nM (sheet 'Lestaurtinib' of Supplementary Table 1),run:Lestaurtinib_02437_R2,Plate:MR007): 253 nM | potency estimated from few doses (ULK3; compound concentrations:100 nM and 1000 nM (sheet 'Lestaurtinib' of Supplementary Table 1),run:Lestaurtinib_02437_R3,Plate:MR007): 22.5 nM | potency estimated from few doses (ULK3; compound concentrations:100 nM and 1000 nM (sheet 'Lestaurtinib' of Supplementary Table 1),run:Lestaurtinib_02438_R2,Plate:MR008): 236 nM | potency estimated from few doses (ULK3; compound concentrations:100 nM and 1000 nM (sheet 'Lestaurtinib' of Supplementary Table 1),run:Lestaurtinib_02438_R3,Plate:MR008): 286 nM | potency estimated from few doses (ULK3; compound concentrations:100 nM and 1000 nM (sheet 'Lestaurtinib' of Supplementary Table 1),run:Lestaurtinib_02443_R1,Plate:MR009): 231 nM | potency estimated from few doses (ULK3; compound concentrations:100 nM and 1000 nM (sheet 'Lestaurtinib' of Supplementary Table 1),run:Lestaurtinib_02443_R2,Plate:MR009): 239 nM | potency estimated from few doses (ULK3; compound concentrations:100 nM and 1000 nM (sheet 'Lestaurtinib' of Supplementary Table 1),run:Lestaurtinib_02443_R3,Plate:MR009): 196 nM | potency estimated from few doses (ULK3; compound concentrations:100 nM and 1000 nM (sheet 'Lestaurtinib' of Supplementary Table 1),run:Lestaurtinib_02473_R1,Plate:MR010): 232 nM | potency estimated from few doses (ULK3; compound concentrations:100 nM and 1000 nM (sheet 'Lestaurtinib' of Supplementary Table 1),run:Lestaurtinib_02473_R2,Plate:MR010): 253 nM | potency estimated from few doses (ULK3; compound concentrations:100 nM and 1000 nM (sheet 'Lestaurtinib' of Supplementary Table 1),run:Lestaurtinib_02482_R1,Plate:MR011): 240 nM | potency estimated from few doses (ULK3; compound concentrations:100 nM and 1000 nM (sheet 'Lestaurtinib' of Supplementary Table 1),run:Lestaurtinib_02482_R2,Plate:MR011): 244 nM | potency estimated from few doses (ULK3; compound concentrations:100 nM and 1000 nM (sheet 'Lestaurtinib' of Supplementary Table 1),run:Lestaurtinib_02482_R3,Plate:MR011): 219 nM | potency estimated from few doses (ULK3; compound concentrations:100 nM and 1000 nM (sheet 'Lestaurtinib' of Supplementary Table 1),run:Lestaurtinib_02487_R1,Plate:MR012): 144 nM | potency estimated from few doses (ULK3; compound concentrations:100 nM and 1000 nM (sheet 'Lestaurtinib' of Supplementary Table 1),run:Lestaurtinib_02487_R2,Plate:MR012): 219 nM | potency estimated from few doses (ULK3; compound concentrations:100 nM and 1000 nM (sheet 'Lestaurtinib' of Supplementary Table 1),run:Lestaurtinib_02487_R3,Plate:MR012): 250 nM | potency estimated from few doses (ULK3; compound concentrations:100 nM and 1000 nM (sheet 'Lestaurtinib' of Supplementary Table 1),run:Lestaurtinib_02496_R1,Plate:MR013): 131 nM | potency estimated from few doses (ULK3; compound concentrations:100 nM and 1000 nM (sheet 'Lestaurtinib' of Supplementary Table 1),run:Lestaurtinib_02496_R2,Plate:MR013): 165 nM | potency estimated from few doses (ULK3; compound concentrations:100 nM and 1000 nM (sheet 'Lestaurtinib' of Supplementary Table 1),run:Lestaurtinib_02496_R3,Plate:MR013): 254 nM | potency estimated from few doses (ULK3; compound concentrations:100 nM and 1000 nM (sheet 'Lestaurtinib' of Supplementary Table 1),run:Lestaurtinib_02566_R1,Plate:MR014): 153 nM | potency estimated from few doses (ULK3; compound concentrations:100 nM and 1000 nM (sheet 'Lestaurtinib' of Supplementary Table 1),run:Lestaurtinib_02566_R3,Plate:MR014): 242 nM | potency estimated from few doses (ULK3; compound concentrations:100 nM and 1000 nM (sheet 'Lestaurtinib' of Supplementary Table 1),run:Lestaurtinib_02572_R3,Plate:MR015): 329 nM | potency estimated from few doses (ULK3; compound concentrations:100 nM and 1000 nM (sheet 'Lestaurtinib' of Supplementary Table 1),run:Lestaurtinib_02577_R2,Plate:MR016): 271 nM | potency estimated from few doses (ULK3; compound concentrations:100 nM and 1000 nM (sheet 'Lestaurtinib' of Supplementary Table 1),run:Lestaurtinib_02577_R3,Plate:MR016): 224 nM | potency estimated from few doses (ULK3; compound concentrations:100 nM and 1000 nM (sheet 'Lestaurtinib' of Supplementary Table 1),run:Lestaurtinib_02584_R1,Plate:MR017): 232 nM | potency estimated from few doses (ULK3; compound concentrations:100 nM and 1000 nM (sheet 'Lestaurtinib' of Supplementary Table 1),run:Lestaurtinib_02584_R2,Plate:MR017): 261 nM | potency estimated from few doses (ULK3; compound concentrations:100 nM and 1000 nM (sheet 'Lestaurtinib' of Supplementary Table 1),run:Lestaurtinib_02584_R3,Plate:MR017): 254 nM | potency estimated from few doses (ULK3; compound concentrations:100 nM and 1000 nM (sheet 'Lestaurtinib' of Supplementary Table 1),run:Lestaurtinib_02601_R1,Plate:MR018): 290 nM | potency estimated from few doses (ULK3; compound concentrations:100 nM and 1000 nM (sheet 'Lestaurtinib' of Supplementary Table 1),run:Lestaurtinib_02601_R2,Plate:MR018): 271 nM | potency estimated from few doses (ULK3; compound concentrations:100 nM and 1000 nM (sheet 'Lestaurtinib' of Supplementary Table 1),run:Lestaurtinib_02601_R3,Plate:MR018): 297 nM | potency estimated from few doses (ULK3; compound concentrations:100 nM and 1000 nM (sheet 'Lestaurtinib' of Supplementary Table 1),run:Lestaurtinib_02624_R2,Plate:MR020): 258 nM | potency estimated from few doses (ULK3; compound concentrations:100 nM and 1000 nM (sheet 'Lestaurtinib' of Supplementary Table 1),run:Lestaurtinib_02624_R3,Plate:MR020): 269 nM | potency estimated from few doses (ULK3; compound concentrations:100 nM and 1000 nM (sheet 'Lestaurtinib' of Supplementary Table 1),run:Lestaurtinib_02724_R1,Plate:MR021): 243 nM | potency estimated from few doses (ULK3; compound concentrations:100 nM and 1000 nM (sheet 'Lestaurtinib' of Supplementary Table 1),run:Lestaurtinib_02724_R2,Plate:MR021): 220 nM | potency estimated from few doses (ULK3; compound concentrations:100 nM and 1000 nM (sheet 'Lestaurtinib' of Supplementary Table 1),run:Lestaurtinib_02741_R1,Plate:MR023): 268 nM | potency estimated from few doses (ULK3; compound concentrations:100 nM and 1000 nM (sheet 'Lestaurtinib' of Supplementary Table 1),run:Lestaurtinib_02748_R1,Plate:MR024): 144 nM | potency estimated from few doses (ULK3; compound concentrations:100 nM and 1000 nM (sheet 'Lestaurtinib' of Supplementary Table 1),run:Lestaurtinib_02748_R2,Plate:MR024): 132 nM | potency estimated from few doses (ULK3; compound concentrations:100 nM and 1000 nM (sheet 'Lestaurtinib' of Supplementary Table 1),run:Lestaurtinib_02752_R1,Plate:MR025): 260 nM | potency estimated from few doses (ULK3; compound concentrations:100 nM and 1000 nM (sheet 'Lestaurtinib' of Supplementary Table 1),run:Lestaurtinib_02765_R1,Plate:MR026): 320 nM | potency estimated from few doses (ULK3; compound concentrations:100 nM and 1000 nM (sheet 'Lestaurtinib' of Supplementary Table 1),run:Lestaurtinib_02765_R3,Plate:MR026): 304 nM | potency estimated from few doses (ULK3; compound concentrations:100 nM and 1000 nM (sheet 'Lestaurtinib' of Supplementary Table 1),run:Lestaurtinib_02768_R1,Plate:MR028): 240 nM | potency estimated from few doses (ULK3; compound concentrations:100 nM and 1000 nM (sheet 'Lestaurtinib' of Supplementary Table 1),run:Lestaurtinib_02768_R3,Plate:MR028): 206 nM | potency estimated from few doses (ULK3; compound concentrations:100 nM and 1000 nM (sheet 'Lestaurtinib' of Supplementary Table 1),run:Lestaurtinib_02802_R3,Plate:MR029): 237 nM | potency estimated from few doses (ULK3; [1]): 236 nM | potency estimated from few doses (ULK3; [2]): 158 nM | potency estimated from few doses (ULK3; compound concentrations:100 nM and 1000 nM (sheet 'Lestaurtinib' of Supplementary Table 1),run:Lestaurtinib_03172_R1,Plate:MR031): 259 nM | potency estimated from few doses (ULK3; [3]): 261 nM | potency estimated from few doses (ULK3; [4]): 314 nM
